# In the library only some 1.2% were active in any assay of this set; here they are far more common.
# RGS7-Gao reg: modulates binding of RGS7 to human Galphao; Multiplexed bead flow cytometry; actives lie on both sides; binding response (% of control), % at 10 µM; 220,000 compounds, 0.35% hits; AID 1439; in the data active means binding response below about 49% or above about 150%; inconclusive means no clear call, values can overlap the other calls; inactive means in between;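 further: fluorescent Galphao held in activated GDP-AlF4 state binding bead-coupled RGS7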
# GSH fluor: compound fluoresces at 488/530 nm on GSH beads; GSH beads flow cytometry, compound fluorescence 488/530 nm; hits give high values; fluorescence (KMESF) at 10 µM; 190,000 compounds, 0.25% hits; in the data active means fluorescence above about 89;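 further: glutathione beads carrying GST-tagged Bcl family fusion proteins plus one bare bead set; values are compound well signal with DMSO vehicle wells as background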
# Avidin fluor: avidin bead compound fluorescence profile | Avidin beads, compound fluorescence 488/530 nm, flow cytometry; hits give high values | fluorescence (KMESF) at 10 µM | 220,000 compounds, 0.38% hits | AID 1775; in the data active means fluorescence above about 47
# RGS8-Gao reg: regulators of human RGS8-Galphao interaction; P09471; multiplexed bead flow cytometry, RGS8-Galphao binding; actives lie on both sides; response (percent of control binding), % at 10 µM; 220,000 compounds, 0.34% hits; AID 1423; in the data active means response below about 60% or above about 140%; inactive means in between;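 further: Galphao activated as the GDP aluminium fluoride complex binding bead-coupled RGS8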
# RGS16-Gao HTS: modulates binding between human RGS16 and Galphao; bead-based flow cytometry RGS16-Galphao binding, fluorescence; actives lie on both sides; binding response (% of control), % at 10 µM; 220,000 compounds, 0.38% hits; AID 1441;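 further: Galphao activated by GDP with aluminum fluoride before binding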
# RGS4-Gao reg: modulates binding of RGS4 to human Galphao; P09471; Multiplexed bead flow cytometry; actives lie on both sides; binding response (% of control), % at 10 µM; 220,000 compounds, 0.33% hits; AID 1415; in the data active means binding response below about 49% or above about 150%; inactive means in between;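 further: fluorescent Galphao activated with aluminum fluoride binding bead-coupled RGS4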
# RGS-Gao: RGS4-Galphao interaction regulator (human); shares compounds with RGS16-Gao HTS; 1,600 compounds, 99% hits; RGS4–Galpha-o binding response, % at 10 µM; multiplexed bead flow cytometry, RGS–Galpha-o binding;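 further: fluorescently labeled Galpha-o bound to GDP with aluminium fluoride binding biotinylated RGS beads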
# Biotin-avidin: biotin-avidin bead binding disruption counter-screen. streptavidin beads, fluorescein-biotin binding, flow cytometry. shares compounds with RGS16-Gao HTS. 1,700 tested, under 10 active. inhibition, % at 10 µM;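 active means inhibition above 50%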;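 further: median green fluorescence of gated singlet beads compared with DMSO control wells; 0% = DMSO wells and 100% = complete loss of bead fluorescence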
# RGS8-Gao confirm: RGS8-Galphao interaction regulation, single point confirmation | binding response (% of control), % at 10 µM | shares compounds with RGS16-Gao HTS | AID 1836 | 1,700 compounds, 3% hits | bead-based flow cytometry RGS8-Galphao binding, fluorescence; actives lie on both sides; in the data active means binding response below about 72% or above about 130%; inactive means in between;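 further: Galphao activated as GDP AlF4 complex before binding bead RGS8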
# RGS7-Gao single: confirmation of regulators of human RGS7-Galphao interaction; response (percent of control binding), % at 10 µM; shares compounds with RGS16-Gao HTS; AID 1837; 1,700 compounds, 7.8% hits; bead-based flow cytometry RGS7-Galphao binding; actives lie on both sides; in the data active means response below about 75% or above about 130%; inactive means in between;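 further: fluorescent Galphao activated with GDP and aluminum fluoride binding bead-coupled RGS7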
# RGS16-Gao conf: confirmation of regulators of human RGS16-Galphao interaction; shares compounds with RGS16-Gao HTS; bead-based flow cytometry, RGS16-Galphao binding; actives lie on both sides; response (% of control binding), % at 10 µM; 1,700 compounds, 4% hits; AID 1838; in the data active means response below about 74% or above about 130%; inactive means in between;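 further: Galphao activated as the GDP aluminium fluoride complex binding bead-coupled RGS16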
# RGS4-Gao confirm: confirmation of regulators of human RGS4-Galphao interaction; shares compounds with RGS16-Gao HTS; RGS4-Galphao binding, multiplexed bead flow cytometry; actives lie on both sides; binding response (% of control), % at 10 µM; 1,700 compounds, 4% hits; in the data active means binding response below about 74% or above about 130%; inactive means in between
# RGS19-Gao single: RGS19-Galphao interaction regulation, single point confirmation | AID 1841 | shares compounds with RGS16-Gao HTS | response (percent of control binding), % at 10 µM | 1,700 compounds, 5% hits | bead-based flow cytometry RGS19-Galphao binding; actives lie on both sides; in the data active means response below about 50% or above about 160%; inactive means in between;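 further: 100% = no compound control and 0% = blank background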
# Target sequence (P09471 whole entry, looked up): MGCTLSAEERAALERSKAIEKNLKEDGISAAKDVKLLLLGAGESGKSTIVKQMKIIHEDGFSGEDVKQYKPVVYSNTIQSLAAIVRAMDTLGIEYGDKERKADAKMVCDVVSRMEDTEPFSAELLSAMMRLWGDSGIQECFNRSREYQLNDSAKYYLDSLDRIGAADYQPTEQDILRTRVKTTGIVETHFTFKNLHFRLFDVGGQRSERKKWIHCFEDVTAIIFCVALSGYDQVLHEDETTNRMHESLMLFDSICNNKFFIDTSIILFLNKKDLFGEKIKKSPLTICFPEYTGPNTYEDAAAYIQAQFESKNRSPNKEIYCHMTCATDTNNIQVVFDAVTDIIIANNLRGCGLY
# Target sequence (P49795 whole entry, looked up): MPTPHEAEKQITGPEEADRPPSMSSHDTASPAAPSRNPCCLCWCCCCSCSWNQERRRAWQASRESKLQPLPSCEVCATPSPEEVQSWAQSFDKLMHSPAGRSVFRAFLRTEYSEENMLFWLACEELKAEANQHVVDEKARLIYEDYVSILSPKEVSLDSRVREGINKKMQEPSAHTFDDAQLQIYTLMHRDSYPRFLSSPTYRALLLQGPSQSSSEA
# * marks the source's active call; other numbers are inactive results; u = inconclusive; x = not tested or not shown; [ ] = dose if it differs, or a comment. Unless noted, how the calls were made is not given here.
SMILES,RGS7-Gao reg,GSH fluor,Avidin fluor,RGS8-Gao reg,RGS16-Gao HTS,RGS4-Gao reg,RGS-Gao,Biotin-avidin,RGS8-Gao confirm,RGS7-Gao single,RGS16-Gao conf,RGS4-Gao confirm,RGS19-Gao single
CC(C)c1onc(C(=O)N(C)Cc2ccccc2)c1[N+](=O)[O-],87,10,2,74,24*,89,89*,4,107,105,113,105,111
COCCn1c(N/N=C(C)/C=C/c2ccccc2)nc2c1c(=O)[nH]c(=O)n2C,100,x,11,104,103,99,x,x,x,x,x,x,x
O=C(O)CNC(=O)CC1S/C(=N/N=C2/NC(=O)CS2)NC1=O (configuration not stated),114,8,26,113,117,113,x,x,x,x,x,x,x
Cc1ccsc1/C=N/N1CCN(Cc2ccccc2)CC1,103,23,9,107,111,103,x,x,x,x,x,x,x
COc1ccc(NC(=S)N2CCN(C(c3ccccc3)c3ccccc3)CC2)cc1OC,107,11,4,130,185*[activator],105,105*,-4,102,102,102,100,102
CCOC(=O)C1=C(Cc2ccc(OC)cc2)C(=O)c2ccccc2C1=O,74,63,1,74,57,73,x,x,x,x,x,x,x
Cc1cccc(C)c1NC(=O)C(=O)c1cn(C)c2ccccc12,102,20,9,99,99,97,x,x,x,x,x,x,x
Cc1cc(OC(=O)c2ccc(S(=O)(=O)N3CCCC3)cc2)c([N+](=O)[O-])c(=O)[nH]1,110,18,11,142*[activator],289,112,112*,0,103,101,102,100,91
CCCC(N)CCCCCC(=O)O (configuration not stated),120,25,14,123,333*[activator],129,129*,-2,99,98,98,101,93
CCCCOCCCNC1=NCCCCC1,90,10,13,86,-11*,87,87*,x,x,x,x,x,x
Cc1nc2ccccn2c1C(=O)NC1CCCc2ccccc21 (configuration not stated),97,29,9,104,102,101,x,x,x,x,x,x,x
O=C(CN1CCC(n2nnc3cc(F)ccc32)CC1)Nc1ccc2c(c1)CCC2,x,21,x,x,x,x,x,2,100,100,99,100,92
O=C(CN1CCN(Cc2ccccc2F)C1=O)NCCc1ccc(Cl)cc1,159*[activator],27,60*,100,102,107,107*,-1,100,103,99,98,99
COc1ccc(CN2CCc3ccccc3C2)c(OC)c1,u,x,7,101,102,101,x,x,x,x,x,x,x
COc1ccccc1NC(=O)CN(c1ccc([N+](=O)[O-])cc1)S(=O)(=O)c1ccccc1,79,15,6,85,185*[activator],113,113*,-2,99,98,102,101,102
NS(=O)(=O)c1ccc(N/N=C/c2ccc(O)c(O)c2O)c([N+](=O)[O-])c1,u,x,-1,39*,20*,69,69*,-9,43*,35*,42*,71*,-0.4*

# Compound activity: PubChem, NMMLSC
